# This is a sample that favours compounds with a hit; in the whole collection about 14% have one here.
# Sm TGR block: qHTS Assay for the Inhibitors of Schistosoma Mansoni Peroxiredoxins; purified TGR, DTNB reduction, TNB absorbance 405 nm; actives 3% (n = 360,000); Potency, µM (top dose mostly 114 µM), for inactives: at the top dose activity change, negative = inhibition, usual class: inhibitors; Schistosoma mansoni thioredoxin glutathione reductase (TGR), Q962Y6; further: potency means the concentration at half of the fitted maximal effect; nearly all actives have a fitted effect of over 60% in size
#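 First, TGR (20 nM dispensed) and NADPH were mixed with compound. Second, a 15 min room-temperature incubation followed. Third, further NADPH and then DTNB were added to start the reaction. Finally, TNB absorbance was monitored kinetically.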
# HCMV inh: qHTS Assay for inhibitors of the human cytomegalovirus (HCMV); HFF cells, HCMV-luciferase reporter, 72 h; stronger effect = lower value; activity change, negative = inhibition, % at 57.5 µM; actives 4.5% (n = 410,000); AID 1259415, 2018; in the data active means activity change below about -60%; inconclusive means no clear call, values can overlap the other calls; inactive means above about -39%
#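 HFF cells seeded 16 h at 37C, treated with compounds, infected with luciferase-reporter HCMV at MOI 1 PFU/cell; luciferase read at 72 h post infection, normalized to buffer-only and Salinomycin controls.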
# Giardia FBPA inh: qHTS Assay for Inhibitors of Fructose-1,6-bisphosphate Aldolase from Giardia Lamblia; A8B2U2; actives 0.71% (n = 290,000); AID 2451, 2010; Potency, µM (doses to about 59.6 µM), for the others: at the top dose activity, negative = inhibition, usual class: inhibitors; purified Giardia FBPA; further: potency means the concentration at half of the fitted maximal effect; nearly all actives have a fitted effect of over 55% in size
# Target sequence (A8B2U2 whole entry, looked up): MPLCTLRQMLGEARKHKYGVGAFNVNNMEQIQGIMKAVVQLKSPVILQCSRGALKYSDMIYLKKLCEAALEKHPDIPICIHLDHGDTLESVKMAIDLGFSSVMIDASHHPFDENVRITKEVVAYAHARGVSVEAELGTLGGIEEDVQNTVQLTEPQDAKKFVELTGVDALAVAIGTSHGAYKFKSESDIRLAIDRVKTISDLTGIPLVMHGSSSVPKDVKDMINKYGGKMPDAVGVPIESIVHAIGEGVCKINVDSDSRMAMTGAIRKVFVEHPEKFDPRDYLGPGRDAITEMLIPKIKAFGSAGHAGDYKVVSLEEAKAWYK
#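 40 nM FBPA preincubated 10 min at RT with compound (up to 57.5 uM final), then substrate plus GAPDH/TPI/NAD/arsenate coupling and diaphorase/resazurin added. Fluorescence read after 20 min at RT, 525/598 nm.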
# Pf growth 48h: Primary qHTS for delayed death inhibitors of the malarial parasite plastid, 48 hour incubation | actives 5.9% (n = 310,000) | P. falciparum luciferase growth in erythrocytes, 48 h | AID 504832, 2011 | Potency, µM (series often up to 28.7 µM), without a hit: at the top dose activity change, negative = inhibition, hits mostly inhibitors; further: potency means the concentration at half of the fitted maximal effect
#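 In quantitative HTS format, infected erythrocytes bearing luciferase-reporter parasites were treated for a single generation at 37 C. Luminescence after adding detection reagent served as the growth measure.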
# Pf growth 96h: Primary qHTS for delayed death inhibitors of the malarial parasite plastid, 96 hour incubation; P. falciparum luciferase reporter growth, 96 h; Potency, µM (series often up to 28.7 µM), for the others: at the highest dose activity change, negative = inhibition, hits mostly inhibitors; actives 6.9% (n = 320,000); AID 504834, 2011; further: potency means the concentration at half of the fitted maximal effect
#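 Delayed-death screen, second-generation endpoint: infected erythrocytes, 2% hematocrit, 0.05% parasitemia final; 96 hours at 37 C, 5% CO2; luciferase detection reagent; luminescence decrease equals reduced growth.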
# An asterisk follows results filed as active; i = inactive; ? = inconclusive; . = not tested or not shown; ! = not active in a repeat; [ ] = another dose, or the depositor's remark. Unless noted, the call rests on the fitted dose curve; in most records, active means well fitted curve in the direction sought with a large enough effect; inconclusive means small, poorly fitted or top-dose-only effect, or another doubt; inactive means no such curve, though single readings can be large; an effect the other way counts as inactive or inconclusive. On the % scale 0 is the no-effect control and ±100 the full control effect.
SMILES,Sm TGR block,HCMV inh,Giardia FBPA inh,Pf growth 48h,Pf growth 96h
CCCCCC(=O)Nc1ccc(C2C(=O)c3ccccc3C2=O)cc1,-4.8%,133.0,-6.1%,13.1µM*,?
Cc1cc(C)nc(SCCS(=O)(=O)Cc2ccc(Cl)cc2)n1,-0.9%,-25.2,-5.8%,3.5%,10.4µM*
C#CCNC(=O)C1=C[C@@H](C(C)(C)C)C[C@@H](OCc2ccc(CO)cc2)O1,35.5µM*,-12.3,-8.5%,34.6%,?
CS(=O)(=O)c1sc(C(=O)NC(=O)Nc2cccc(C(F)(F)F)c2)c2c1C=CCC2,0.0%,13.2,-1.6%,2.33µM*,13.7%
O=C(c1ccco1)N1N=C(c2ccccc2O)CC1c1cccs1 (centres undefined),.,8.3,.,.,.
CCOC(=O)N1CCc2c(sc3c2c(=O)n(CCc2ccccc2)c(=O)n3Cc2cc(C)ccc2C)C1,-2.3%,-26.2,.,.,.
Cc1cc(=S)cc(C)n1CCO,14.1µM*,-2.8,?,4.9%,11.3%
O=C1c2ccccc2C(Nc2cccnc2)N1Cc1ccc2c(c1)OCO2 (centres undefined),-15.1%,43.2,5.6%,-13.8%,1.47µM*
O=C(O)COc1cccc(/C=C2/SC(=S)N(Cc3ccccc3)C2=O)c1,-4.5%,-33.3,11.0%,3.0%,?
Cc1ccc(NS(=O)(=O)c2ccc(CCC(=O)NCc3ccccn3)cc2)cc1,.,-24.1,2.7%,?,3.9%
Cc1cc(C)c(S(=O)(=O)Nc2ccc3c4c(cccc24)CC3)c(C)c1,8.8%,-99.9*,-26.1%,?,?
CCCCn1c(=O)c2oc3ccccc3c2n(Cc2ccc(C)cc2)c1=O,3.0%,13.4,.,.,.
COc1cccc(CNC(=O)c2oc3c(c2C)-c2nn(Cc4cccc(Cl)c4)cc2CC3)c1OC,8.1%,46.4,.,.,.
CCOC(=O)c1ccc(NC(=O)c2cn(-c3ccccc3)nc2-c2ccc(C)cc2)cc1,-3.6%,20.0,.,.,.
NC(=O)c1ccc(NC(=O)CCc2nc3ccccc3s2)cc1,0.8%,49.9,-8.8%,-12.7%,-1.9%
O=C1CC(c2ccccc2)Cc2[nH]c(=O)c(C(=O)Nc3cccc(F)c3)cc21 (centres undefined),0.5%,-18.6,.,.,.
CCCn1cnc2c(sc3nc4c(cc32)CSC(C)(C)C4)c1=O,-20.3%,56.5,-5.0%,79.8%,66.7%
CSc1ccc(C2c3[nH]c4ccccc4c3CCN2C(=O)CCC2CCCC2)cc1 (centres undefined),-1.5%,-77.9*,.,.,.
O=S(=O)(c1ccc(Cl)cc1)c1nc(-c2ccccc2Br)oc1N1CCOCC1,5.2%,13.7,.,.,.
Cc1cc(NC(=O)CCN2C(=O)/C(=C/c3ccccc3Cl)SC2=S)no1,4.2%,13.9,0.9%,2.9%,37.9%
COc1ccccc1N1CCN(C(=O)c2ccc3c(c2)CCN3S(=O)(=O)c2ccccc2)CC1,-10.1%,?,.,8.28µM*,?
CCOC(=O)C(NCc1ccccc1)(NC(=O)c1ccccc1)C(F)(F)F (centres undefined),0.0%,-6.2,5.3%,.,-32.9%
COc1ccc(-c2cc(C)no2)cc1S(=O)(=O)NCCCN1CCCCCC1,-32.2%,0.0,-17.8%,?,21.0%
Cc1onc(-c2ccccc2)c1-c1ccnc(N)n1,-0.5%,48.9,5.9%,1.0%,?
C/C(=N\NC(=O)Cc1ccc(Cl)cc1)c1ccc(F)cc1,?,0.1,14.4%,-3.8%,?
SMILES,Sm TGR block,HCMV inh,Giardia FBPA inh,Pf growth 48h,Pf growth 96h
Cc1cc(NC(=O)CS(=O)(=O)c2ccc(Cl)cc2)no1,-2.4%,-20.8,.,7.4%,27.5%
CCNc1nc2c(c(=O)n(C)c(=O)n2C)n1Cc1ccc(F)cc1,7.4%,-36.3,.,.,.
O=C(COc1ccc(Cl)cc1)NCc1nnc(SCC(=O)NC2CCCC2)o1,4.3%,9.5,-9.7%,?,4.15µM*
CN(C)c1ccc(/C=C/C(=O)c2ccc3c(c2)OCCO3)cc1[N+](=O)[O-],4.3%,-14.1,0.7%,0.0%,46.5%
CCOc1ccc(CCNC(=O)c2cc3c(-c4ccccc4F)nn(C)c3s2)cc1OCC,-0.6%,-65.2*,.,.,.
C=C1C(=O)OC2C1CCC(C)C1(O)C=CC(=O)C21C (centres undefined),.,-108.0*,.,.,.
CC(C)(C)NC(=O)C(c1ccncc1)n1c(-c2ccc(C(F)(F)F)cc2)nc2ccccc21 (centres undefined),.,63.1,.,.,.
CCN1CCN(CCCNC(=O)c2ccc(NC(=O)C3=C(C)OCCS3)cc2)CC1,0.7%,-24.6,.,11.7%,?
N#C/C(N)=C(/C#N)N=Cc1cccc(Cl)c1,-3.8%,-35.0,1.7%,?,68.2%
Cc1nc(-c2coc3c(O)c(O)ccc3c2=O)cs1,.,.,14.1µM*,.,.
O=C(/C=C/N1CCOCC1)c1ccc(-c2ccccc2)cc1,?,.,5.4%,53.1%,.
COc1ccc(S(=O)(=O)N2CCCC(C(=O)NCCC(C)C)C2)cc1 (centres undefined),50.3%,-12.1,17.9%,?,-5.0%
CCOc1ccccc1NC(=O)c1ccc(NC(=O)c2ccco2)cc1,-21.8%,?,3.8%,2.94µM*,-22.2%
COc1cccc(N(C(=O)c2snc(C(N)=O)c2N)C(C(=O)NCC2CCCO2)c2cccs2)c1 (centres undefined),-2.2%,?,4.9%,?,?
C/C(=N/NC(=O)c1ccc(Cl)s1)c1ccc(NC(=O)COc2ccc(Cl)cc2)cc1,-3.5%,-77.0*,-5.0%,-17.1%,?
COC(=O)C1=CN(c2ccc(C(C)(C)C)cc2)C(N)=C(C#N)C1c1ccc(OC)cc1 (centres undefined),.,-77.1*,.,.,.
CCOC1CCCc2oc(-c3ccc(OC)cc3)c(C(=O)NCCCCO)c21 (centres undefined),.,16.7,.,.,.
COC1CCCCC1Nc1cccc(SC)c1 (centres undefined),2.8%,-22.5,-23.4%,28.5%,.
[O-][n+]1ccccc1/C=C/c1ccccc1,.,13.3,.,.,.
CCc1ccc(NC(=O)C2(c3ccccc3)CC2(Cl)Cl)cc1 (centres undefined),14.8%,?,.,?,3.29µM*
O=C(CSc1nnc(COc2ccc(Cl)cc2)o1)NC1CCCCC1,6.0%,-14.1,.,6.3%,16.5%
Cc1cc2nc(CCN(C(=S)NCC3CCCO3)C3CCCC3)[nH]c2cc1C (centres undefined),0.4%,-62.9*,-21.3%,-24.3%,?
O=C1CC(N2CCN(Cc3ccccc3)CC2)C(=O)N1c1ccc2c(c1)OCCO2 (centres undefined),56.2µM*,25.9,-6.4%,5.0%,.
C[C@@H]1CN([C@H](C)CO)C(=O)c2cc(C#CC3CCCCC3)cnc2O[C@H]1CN(C)Cc1cccnc1,.,-21.6,.,.,.
O=C(Nc1ccc(NC(=O)c2ccco2)nc1)c1ccco1,-1.0%,?,3.4%,i,21.4%

# Screening data: PubChem, National Center for Advancing Translational Sciences (NCATS)
